Screening data as filed in PubChem BioAssay.
NadD block: blocks S. aureus nicotinate mononucleotide adenylyltransferase. purified NadD enzyme, colorimetric absorbance read-out. inhibition, % at 20 µM. 360,000 tested, 0.78% active; in the data active = inhibition above about 26%
Vif inh: inhibitors of HIV Vif | 340,000 tested, 0.35% active | HEK293T cells, Vif self-association by quenched fluorescence, imaging, 24 h | inhibition, % at 7.49 µM | AID 602346; in the data active = inhibition above about 50%, passing the limit was not always enough; inconclusive = no clear call, values can overlap the other calls; inactive = below about 31%
esBAF inh: SWI/SNF esBAF complex inhibition; mouse ES cells, Bmi1-luciferase knock-in reporter, 24 h; 100% = twice the neutral-well signal; reporter increase, % at 12.5 µM; 350,000 tested, 2% active; AID 602393; in the data active = activation above about 40%; inconclusive = no clear call, values can overlap the other calls;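 note: a rise in the Bmi1 reporter signal indicates esBAF inhibition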
GRIN3A LBD mod: modulators (binders) of human NR3A ligand-binding domain; NR3A LBD differential scanning fluorimetry, Tm shift; 0% = protein alone, 100% = glycine-bound protein; Tm shift relative to glycine control, % at 25 µM; 340,000 tested, 2.5% active;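 active = melting temperature shift of at least 10% of the positive control shift, at one fixed dose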
SMARCA2 activ: activators of SMARCA2 function; MG213 cells, MMTV-luciferase reporter, dexamethasone, overnight; activation, % at 9.1 µM; 370,000 tested, 1% active; in the data active = activation above about 7.8%
SKN-1 block: C. elegans SKN-1 inhibition. AID 624304. inhibition, % at 21.8 µM. 360,000 tested, 0.49% active. C. elegans VP596 Pgst-4::GFP/RFP ratio, acrylamide-induced, 24 h;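 active = interference check ratio from 0.5 to 1.5 plus GFP to RFP signal ratio inhibition reaching or exceeding a fixed threshold, cut at about 30% in these data, passing the limit was not always enough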
Numbers stand for hits; – = inactive; ? = inconclusive; · = not tested or not shown. Shown are actives, neighbours in structure and some others; about 5.2% of the full set was active somewhere.

SMILES | NadD block | Vif inh | esBAF inh | GRIN3A LBD mod | SMARCA2 activ | SKN-1 block
O=C(O)c1ccc2oc(SCC(=O)N3CCCCC3)nc2c1 | – | – | 59 | – | – | –
CCOc1ccc(NC(=O)CCn2c(=O)[nH]c3ccsc3c2=O)cc1 | – | – | · | 19 | – | –
C=CCNC(=S)N/N=C/c1ccc(-c2ccc(Br)cc2)o1 | – | – | · | 16 | – | –
Clc1ccccc1Cn1nnc(-c2ccccc2)n1 | – | – | · | – | – | –
CCNC(=O)C[C@H]1C=C[C@H](NS(=O)(=O)c2ccc(C)cc2)[C@@H](CO)O1 | · | · | – | · | · | ·
Cn1c(=O)c2[nH]c(SCCN3CCCCC3)nc2n(C)c1=S | – | – | – | 15 | – | –
CC(=O)Nc1ccc(NC(=O)c2ccc(NC(=O)c3ccccc3)cc2)cc1 | – | – | · | 27.9 | – | –
N#Cc1c(NC(=S)NC(=O)c2ccccc2)sc2c1CCCC2 | – | – | · | 12 | – | –
CCCCCCC1CC(CCc2nc(=S)[nH][nH]2)C(=O)O1 (stereo not given) | – | – | – | – | – | –
COc1ccc(NC(=O)CCC(=O)N/N=C/c2cn(C)nc2C)cc1 | – | 53.9 | · | – | – | –
COc1ccccc1N(C)S(=O)(=O)c1ccc(C(=O)OCC(=O)c2c[nH]c3ccccc23)cc1 | – | – | · | 23 | – | –
Cc1ccc(S(=O)(=O)N2CCC(C(=O)OCCOc3cccc(C)c3)CC2)cc1 | – | – | – | 20 | – | –
O=c1c2ccccc2sc2ccc(Cl)cc12 | – | – | · | – | – | –
CC(=O)c1ccc(NC(=S)NCc2ccc(Cl)cc2Cl)cc1 | – | – | – | 16.3 | – | –
CCOc1ccc(Nc2nc(NCc3ccco3)nc(N)c2[N+](=O)[O-])cc1 | – | – | – | 12 | – | –
N[C@@H](Cc1cc(I)c(Oc2cc(I)c(O)c(I)c2)c(I)c1)C(=O)O | · | · | · | – | · | ·
C[C@H]1CN([C@@H](C)CO)C(=O)c2cc(C3=CCCCC3)cnc2O[C@H]1CN(C)C(=O)c1cccnc1 | · | · | – | · | · | ·
Cc1ncc(CO)c(/C=N/NC(=S)Nc2cccc(Cl)c2)c1O | – | – | · | 27 | · | –
Cc1ccc(C(=O)Nc2ccc3cn[nH]c3c2)cc1S(=O)(=O)N1CCCCC1 | – | – | 75 | – | – | –
COc1ccccc1-c1cn(CC[C@H]2CC[C@H](NC(=O)C3CCCCC3)[C@@H](CO)O2)nn1 | · | · | – | · | · | ·
O=C(NCCN1C(=O)C2C3C=CC(C3)C2C1=O)Nc1ccc(Br)cc1 (stereo not given) | – | – | 62 | – | – | –
CCc1ccc(NC(=O)c2noc3c2CCCCC3)cc1 | – | – | – | – | – | –
O=C(Cc1cccc2ccccc12)Nc1ccc(OC(F)F)c(Cl)c1 | – | – | · | 23 | – | –
CC(C)NC(=O)N(C)C[C@H]1OCCCC[C@@H](C)Oc2ccc(NS(=O)(=O)c3ccc(Cl)cc3)cc2C(=O)N([C@H](C)CO)C[C@H]1C | · | · | – | · | · | ·
C[n+]1c2cc(N)ccc2cc2ccc(N)cc21 | 33 | – | – | – | – | –
SMILES | NadD block | Vif inh | esBAF inh | GRIN3A LBD mod | SMARCA2 activ | SKN-1 block
C[C@@H]1CN([C@H](C)CO)S(=O)(=O)c2ccc(C3=CCCC3)cc2O[C@@H]1CN(C)Cc1cncnc1 | · | · | – | · | · | ·
CC(=O)c1ccc(NC(=O)/C=C/c2ccc(C)cc2)cc1 | – | – | · | 20.5 | – | –
COC(=O)C1=C(C)NC(=S)NC1c1ccc(OC(=O)c2ccco2)cc1 (stereo not given) | – | – | · | – | – | –
CC(C)CC#Cc1cnc2c(c1)C(=O)N([C@@H](C)CO)C[C@@H](C)[C@@H](CN(C)C(=O)CCN1CCCCC1)O2 | · | · | – | · | · | ·
O=C(NNC(=O)c1cc(-c2cccnc2)nc2ccccc12)Nc1ccc(Cl)cc1 | – | – | ? | 26 | – | –
Cc1ccnc(NC(=O)Nc2cccc(F)c2)n1 | – | – | – | – | – | –
C[C@H](CO)N1C[C@H](C)[C@H](CN(C)C(=O)NC2CCCCC2)Oc2ccc(N(C)C)cc2C1=O | · | · | – | · | · | ·
O=C(Cc1ccccc1)N[C@@H]1C=C[C@@H](CC(=O)N2CCCCC2)O[C@H]1CO | · | · | – | · | · | ·
Cc1cc(C(=O)N2CCc3ccccc3C2)c(C)o1 | – | – | 52 | – | – | –
Cn1nnnc1SCC(=O)N1CCN(c2cccc(Cl)c2)CC1 | – | – | – | – | – | 39.5
Cc1ccc(-c2nn(-c3ccccc3)cc2CSC(=N)N)cc1 | – | – | · | – | – | 42.8
Cc1c(C(=O)NCc2ccco2)oc2c(F)cccc12 | – | – | – | – | – | –
CCc1cc2c(=O)c(-c3cnn(-c4ccccc4)c3)c(C)oc2c(CN2CCCCC2)c1O | – | – | – | – | – | –
COc1cccc(CN(CCC(C)C)S(=O)(=O)c2cc(Br)ccc2Br)c1 | – | – | – | 15 | – | –
COc1ccc(CC(=O)N(C)Cc2ccc(Cl)cc2)cc1S(=O)(=O)N1CCOCC1 | – | – | – | – | – | –
CCCn1c(=O)c2ccccc2n2c(SCc3nc4ccccc4s3)nnc12 | – | – | 42 | – | – | –
CCC(c1nnnn1Cc1ccco1)N(CCc1ccccc1)Cc1cc2cc(C)ccc2[nH]c1=O (stereo not given) | – | – | – | – | – | –
Cc1ccccc1S(=O)(=O)NCC[C@H]1CC[C@@H](NC(=O)Nc2cccc(Cl)c2)[C@@H](CO)O1 | · | · | – | · | · | ·
CNS(=O)(=O)c1ccc(NCC2COc3ccccc3O2)c([N+](=O)[O-])c1 (stereo not given) | – | – | 44 | – | – | –
O=C(Cc1ccccc1)N1C[C@@H]2[C@H](c3ccccc31)[C@H](CO)N2C(=O)C1CC1 | · | · | – | · | · | ·
Cc1ccc(NC(=O)c2ccccc2)cc1 | – | – | ? | – | – | –
S=c1nc(COc2ccccc2)[nH]c2ccccc12 | – | – | 68 | – | – | –
O=C(CN1CCN(C(=O)c2ccco2)CC1)Nc1cc(C(F)(F)F)ccc1Cl | – | – | – | 14 | · | –
CC(=O)N(C)C[C@@H]1Oc2ncc(C#C[C@@H](C)O)cc2C(=O)N([C@@H](C)CO)C[C@@H]1C | · | · | – | · | · | ·
CCN(CC)S(=O)(=O)c1ccc2oc(C(=O)O)c(C)c2c1 | – | – | – | 13 | – | –
Cc1cccc2sc(NC(=O)CNS(=O)(=O)c3ccc(Br)s3)nc12 | – | – | – | 11 | – | –
COc1cc(C(=O)Nc2ccc3c(c2)OCCO3)ccc1OC(C)C | – | – | ? | – | – | –
COc1cccc(S(=O)(=O)Nc2ccc3c(c2)[C@@H]2C[C@@H](CC(=O)N[C@@H](C)c4ccccc4)O[C@H](CO)[C@@H]2O3)c1 | · | · | – | · | · | ·
C[C@@H]1CCCCO[C@H](CN(C)S(=O)(=O)c2ccc(F)cc2)[C@@H](C)CN([C@@H](C)CO)C(=O)c2cc(NC(=O)c3ccccc3)ccc2O1 | · | · | – | · | · | ·
O=c1c2ccccc2oc2ccccc12 | – | – | – | · | – | –
